# The source made the active and inactive calls. Rule for the calls: active = hit-call score of the fitted dose curve at least 0.9, where 1 is the maximum; inactive = score below 0.9.
# Target: Peroxisome proliferator-activated receptor gamma (Homo sapiens) (UniProt P37231)
# Test: ATG_hPPARg_EcoTox2: Attagene TRANS-FACTORIAL EcoTox-2 HepG2 Assay for human Peroxisome Proliferator-activated Receptor gamma (PPARg)
# Protocol: ATG_EcoTox2 is a cell-based, multiplexed assay created by modifying the existing Attagene TRANS-FACTORIAL system to include a panel of nuclear receptors from some or all the following species: human (Homo sapiens), african clawed frog (Xenopus laevis), rainbow trout (Oncorhynchus mykiss), japanese medaka (Oryzias latipes), and zebrafish (Danio rerio). The ECOTOX2-FACTORIAL format uses HepG2, a human liver cell line, with measurements taken at 24 hours after chemical dosing in a 24-well plate. ATG_hPPARg_EcoTox2 is one of 29 assay components calculated in the ATG_EcoTox2 assay. It is designed to make measurements of mRNA induction, a form of inducible reporter, as detected with fluorescence intensity signals by Reverse transcription polymerase chain reaction (RT-PCR) and Capillary electrophoresis technology.The assay endpoint ATG_hPPARg_EcoTox2 was analyzed in the positive analysis fitting direction relative to DMSO as the negative control and baseline of activity. Using a type of inducible reporter, measures of mRNA for gain-of-signal activity can be used to understand the reporter gene at the transcription factor-level as they relate to the gene PPARg. Furthermore, this assay endpoint can be referred to as a primary readout, because this assay has produced multiple assay endpoints where this one serves a reporter gene function. To generalize the intended target to other relatable targets, this assay endpoint is annotated to the nuclear receptor intended target family, where the subfamily is non-steroidal.
# Human liver HepG2 cells are transiently transfected with multiple reporter transcription units (MRTUs) in 6-well plates using FuGene 6 reagent (Roche; 3 ml FuGene/1 mg DNA). The MRTU constructs are regulated by a cis-regulating element (promoter). Each RTU expresses a GAL4-UAS that regulates the transcription of a nearby target reporter gene sequence. A major difference between the CIS and TRANS system is that in CIS activities of endogenous TFs are measured, whereas the TRANS assay evaluates changes in activities of exogenous, chimeric NR-Gal4 proteins. […] At the end of 24 hour incubation, total RNA was isolated using TriZol reagent (Invitrogen). The isolated RNA is then reverse-transcribed using oligo(dT) primer and Mo-MLV reverse transcriptase (Invitrogen) with DNAse I (Ambion) treatment for 30 min. The one-tenth of the produced cDNA was amplified by PCR using Taq DNA polymerase (Invitrogen) and two reporter sequence-specific primers. […] The fragments were purified using Qiaquick PCR columns (Qiagen), analyzed on an ABI 3130xL genetic analyzer (Applied Biosystems) with peak positions identified by using a set of X-rhodamine (ROX)-labeled MapMarker1000 molecular weight standards (BioVentures). […]
# Chain of Peroxisome proliferator-activated receptor gamma (Homo sapiens) (P37231 whole entry, looked up): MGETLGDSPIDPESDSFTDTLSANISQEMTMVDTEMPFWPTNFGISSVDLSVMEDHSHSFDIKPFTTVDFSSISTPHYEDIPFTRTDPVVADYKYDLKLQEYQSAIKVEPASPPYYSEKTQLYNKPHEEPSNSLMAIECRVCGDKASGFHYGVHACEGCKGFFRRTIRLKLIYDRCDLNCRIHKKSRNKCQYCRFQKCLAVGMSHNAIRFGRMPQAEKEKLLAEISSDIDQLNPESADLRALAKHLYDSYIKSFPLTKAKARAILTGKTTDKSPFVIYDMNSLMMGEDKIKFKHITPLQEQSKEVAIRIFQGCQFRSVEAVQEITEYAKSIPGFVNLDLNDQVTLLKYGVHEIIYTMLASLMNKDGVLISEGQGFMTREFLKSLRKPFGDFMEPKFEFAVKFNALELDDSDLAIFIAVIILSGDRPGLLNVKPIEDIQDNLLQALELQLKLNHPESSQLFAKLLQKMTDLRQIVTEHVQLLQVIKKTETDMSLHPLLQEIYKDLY
row,Compound,AC50
1,CCCCOCN(C(=O)CCl)c1c(CC)cccc1CC,1.53 µM (active)
2,O=S(=O)(O)C(F)(F)C(F)(F)C(F)(F)C(F)(F)C(F)(F)C(F)(F)F,42.7 µM (active)
3,[Cl][Sn]([c]1ccccc1)([c]1ccccc1)[c]1ccccc1,0.0461 µM (active)
4,O=P(Oc1ccccc1)(Oc1ccccc1)Oc1ccccc1,5.76 µM (active)
